This passage reports Potency results from PubChem BioAssay AID1030 (National Center for Advancing Translational Sciences (NCATS), 2008).

“And” between values parts separate entries of the source, which are not always exact repeats. Equal values may be shown once. Among all 220,000 compounds or so, about 16,000 (7.3%) were called active. A call without a number means that no potency is given here. Another 25% or so got no clear call; they are omitted. Calls follow the shape of the dose curve; as a rule, active = well fitted inhibition curve with a large enough effect (not every such curve was filed as active); inconclusive = small, poorly fitted or top-dose-only effect, or another doubt; inactive = no such curve, though single readings can be large or run the other way. The sample as a whole holds a higher share of actives than the screen did. A structure can be active in one record and inactive in another.
Potency is read from the fitted curve at half-maximal effect.

Chain of Aldehyde dehydrogenase 1A1 (Homo sapiens) (P00352 whole entry, looked up): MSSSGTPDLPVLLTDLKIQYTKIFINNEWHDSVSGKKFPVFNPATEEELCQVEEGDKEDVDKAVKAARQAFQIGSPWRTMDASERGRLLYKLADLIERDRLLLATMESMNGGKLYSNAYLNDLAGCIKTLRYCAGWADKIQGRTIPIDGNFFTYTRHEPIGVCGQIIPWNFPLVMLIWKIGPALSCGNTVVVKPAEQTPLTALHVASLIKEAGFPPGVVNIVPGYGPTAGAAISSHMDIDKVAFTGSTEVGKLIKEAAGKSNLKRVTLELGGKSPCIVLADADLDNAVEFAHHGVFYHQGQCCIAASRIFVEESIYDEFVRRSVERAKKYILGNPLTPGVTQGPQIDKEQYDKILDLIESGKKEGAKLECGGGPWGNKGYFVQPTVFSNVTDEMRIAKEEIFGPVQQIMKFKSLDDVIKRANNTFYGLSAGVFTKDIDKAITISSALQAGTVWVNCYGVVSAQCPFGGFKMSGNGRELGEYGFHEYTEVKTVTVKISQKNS

The assay has as its target Aldehyde dehydrogenase 1A1 (Homo sapiens) (UniProt P00352). As to the kind of experiment: qHTS Assay for Inhibitors of Aldehyde Dehydrogenase 1 (ALDH1A1). Conditions: Purified ALDH1A1, NADH fluorescence, propionaldehyde substrate; series mostly up to 75.3 µM.
Consider `CCOC(=O)CN/C=C(\C#N)c1ccc(F)cc1`, for which the Potency entry is “inactive”.
On to `CCCSc1ncccc1C(=O)O`, for which the Potency result is “inactive”.
Then `COc1ccc([C@H]2[C@H](C(C)=O)N3N=Cc4ccccc4C3C23C(=O)OC(C)(C)OC3=O)cc1` (some centres undefined), with 10 µM (active); and `O=C(O)CCSc1nnc(-c2ccccc2)n1-c1ccccc1`, with “inactive”; and `Cc1ccc(S(=O)(=O)Cn2nnnc2CN2CCN(Cc3ccc4c(c3)OCO4)CC2)cc1`, with “inactive”.
The result for `CCOc1ccccc1C(=O)NCCCn1ccnc1` reads “inactive”.
The result for `C#CC(C)(C)NC(=O)CSc1nc2c(c(=O)n(C)c(=O)n2C)n1CCCC` reads “inactive”; that for `O=C(c1ccc(F)cc1)c1cn(Cc2ccc(F)cc2)c2cc3c(cc2c1=O)OCCO3`, “inactive”.
Consider `COCCn1c(C)cc(C(=O)CSc2nc3ccccc3c(=O)n2C(C)COC)c1C` (centres undefined), for which the Potency entry is “inactive”.
On to `O=C(Cc1cccc2ccccc12)NCCC1=CCCCC1`, for which the Potency entry is “inactive”.
The result for `C/C(=N/NC(=O)C1COc2ccccc2O1)c1ccco1` (centres undefined) reads “inactive”; that for `COc1ccc(C(=O)Nc2ccc(F)cc2F)cc1`, “inactive”; that for `COc1ccc(CCNC(=O)CC2SC(=Nc3cc(C)cc(C)c3)NC2=O)cc1OC` (centres undefined), 12.6 µM (active).
Take `COc1cccc(C2c3[nH]c4ccccc4c3CCN2Cc2cccc(C)n2)c1` (centres undefined): the Potency result is “inactive”.
In the case of `C[C@@H](C(=O)Nc1ccc2ccccc2c1)[C@@H]1C[C@@]1(C)[C@@H](NC(=O)c1cccnc1)c1ccccc1`, the Potency entry is “inactive and 22.4 µM (active)”.
Turning to `NS(=O)(=O)c1ccc(CNC(=O)c2ccc(Cl)cc2[N+](=O)[O-])cc1`, the Potency result was “inactive”.
In the case of `Cc1cc(C(=O)NNC(=O)c2cccc(S(=O)(=O)N3CCOCC3)c2)c2ccccc2n1`, the Potency entry is “inactive”.
Then `Cc1ccc(NC(=O)N2CCSc3ccccc32)cc1`, with “inactive”; and `O=C(Nc1ccc(Cl)c(Cl)c1)N1CC=C(c2ccccc2)CC1`, with “inactive”; and `CC(=O)c1cnc(-c2ccccc2)s1`, with “inactive”.
For `CCOC(=O)C1CCc2nc3ccccc3c(=O)n21` (centres undefined), the Potency entry was “inactive”.
With `O=[N+]([O-])c1ccccc1/C=N/n1c(COc2ccccc2)n[nH]c1=S`, the Potency is 15.8 µM (active).
For the compound `O=C1CCCN1CCCNC(=S)Nc1ccc(F)c(Cl)c1`, the Potency result is “inactive”.
In the case of `CCOC(=O)N1CCN(C(=O)c2cn(C)c3ccc(S(=O)(=O)N4CCCC4)cc3c2=O)CC1`, the Potency result is “inactive”.
The result for `COc1ccc(C(=O)C2CCCN(C(=O)c3cc4nc(C)cc(C)n4n3)C2)cc1F` (centres undefined) reads “inactive”.
Take `O=C(c1cccc(S(=O)(=O)N2CCOCC2)c1)N1CCOCC1`: the Potency entry was “inactive”.
With `O=C(CSc1nnc2scc(-c3ccc(F)cc3)n12)NCc1ccco1`, the Potency result was “inactive”.
Regarding `COc1ccc(CN(C)C(C)C(=O)NC2CCCc3ccccc32)cc1` (centres undefined), the Potency result is “inactive”.
Then `O=C(Cn1cc(C(F)(F)F)ccc1=O)N/N=C/c1ccc(Cl)cc1Cl`, with “inactive”; and `COc1cc(C(=O)NCc2ccc3c(c2)cc(C)n3C)cc(OC)c1OC`, with “inactive”; and `O=C(O)c1n[nH]nc1-c1ccccc1`, with “inactive”.
As to `CCOC(=O)C1=C(C)NC(=O)N(C(C)=O)C1c1ccc(Cl)cc1` (centres undefined), the Potency entry was “inactive”.
Regarding `CCC1CCCCN1C(=O)CSc1nc2c(c(=O)n(C)c(=O)n2C)n1C` (centres undefined), the Potency was 12.6 µM (active).
As for `CSc1sc(C(=O)NNC(=O)c2ccc(Cl)cc2)c2c1C=CCC2`, the Potency result is “inactive”.
Then `CCCCOC(=O)Cn1c(=O)n(CC(=O)OCCCC)c2cc(C)ccc21`, with “inactive”.
`COc1ccc(/C=C2\SC(=S)N(CC(=O)NNC(=O)c3ccncc3)C2=O)cc1`: the Potency entry is “inactive”.
Then `C/C(=N\NC(=O)c1cccnc1)c1ccc(-c2ccccc2)cc1`, with “inactive”; and `O=C(Nc1ccc2c(c1)OCO2)c1sc2cc(Cl)ccc2c1Cl`, with “inactive”; and `CCOC(=O)C1(CCOc2ccccc2)CCN(C(=O)c2cncs2)CC1`, with “inactive”.
Then `COc1ccccc1N1CCN(C(=O)CSc2nnc(-c3ccoc3C)o2)CC1`, with 1.58 µM (active).
Then `Cc1nccc(-c2ccc(-n3c(C)ccc3C)cc2)n1`, with “inactive”; and `NCCCC[C@@H]1NC(=O)[C@H](CCC(=O)O)NC(=O)c2cc([N+](=O)[O-])cc(I)c2NCC[C@@H](C(N)=O)NC1=O`, with “inactive”; and `Cc1cnc(C(=O)OCC(=O)N2CCc3ccccc32)cn1`, with 3.16 µM (active).
As to `COc1cccc2cc(S(=O)(=O)c3ccc(C)cc3)/c(=N/NS(=O)(=O)c3ccc(C)cc3)oc12`, the Potency result is “inactive”.
Take `C=C(C)Cn1c(SCC(=O)NCc2ccco2)nc2sc3c(c2c1=O)CCC3`: the Potency is 11.2 µM (active).
In the case of `Brc1ccc2ncnc(NCc3cccnc3)c2c1`, the Potency result is “inactive”.
With `Cc1c(C(=O)CN2CCOCC2)[nH]c2ccccc12`, the Potency was 15 µM (active).
On to `Cc1ccc(-c2c(C)n([O-])c3c([n+]2=O)CCC3)cc1`, for which the Potency entry is “inactive”.
As to `Cc1sc2c(c1C)c(=O)n(-c1ccccc1)c(=O)n2CC(=O)NCC1CCCO1` (centres undefined), the Potency entry was “inactive”.
As to `COc1ccccc1-n1c(CNC(=O)c2ccccc2)nnc1SCC(=O)Nc1nnc(C)s1`, the Potency result is “inactive”.
The result for `Cc1cccc(N2CC(C)Cn3c2nc2c3c(=O)n(CC(=O)OCc3ccccc3)c(=O)n2C)c1` (centres undefined) reads “inactive”; that for `C/C(=N\N1CCN(Cc2ccc(C)cc2)CC1)c1ccco1`, “inactive”; that for `CC1(C)CC(=O)C(N=Nc2c(F)cccc2F)=C(O)C1`, 12.6 µM (active).
Regarding `COc1ccc(-c2csc(NC(=O)c3ccc(N4C(=O)CCC4=O)cc3)n2)cc1OC`, the Potency entry is “inactive”.
`CCc1ccc(OCC(=O)OCC(=O)c2c(N)n(C)c(=O)n(C)c2=O)cc1`: the Potency result was “inactive”.
Then `CCN(CCCNC(=O)CCn1c(=O)[nH]c2ccsc2c1=O)c1ccccc1`, with “inactive”; and `O=C(NCc1ccc(Cl)cc1)c1cc(=O)nc2sc(-c3ccccc3)nn12`, with 5.01 µM (active).
In the case of `COCCNC(=S)c1ccc(OC)cc1`, the Potency was 20 µM (active).
For `Cc1ccc(Nc2nc(CSc3nnnn3-c3ccccc3)cc(=O)[nH]2)cc1`, the Potency is 22.4 µM (active).
The result for `COc1ccc(-n2c(C)cc(C(=O)CN3C(=O)NC4(CCc5ccccc54)C3=O)c2C)cc1` (centres undefined) reads “inactive”.
Then `CCc1ccc(NC(=O)Cn2nc(C)c([N+](=O)[O-])c2C)cc1`, with “inactive”; and `COc1ccc(S(=O)(=O)N(C)C)cc1NC(=O)CSc1ncccn1`, with “inactive”.
As for `Cc1cccc(COc2ccccc2/C=N/Nc2ccc([N+](=O)[O-])cc2)c1`, the Potency entry is “inactive”.
The result for `Cc1ccc(C(=O)NCCNS(=O)(=O)c2ccccc2)cc1` reads “inactive”; that for `CNC(=S)N/N=C/c1ccc(N2CCOCC2)s1`, 8.91 µM (active); that for `CCCc1nc2ccccc2c(C(=O)OCC(=O)c2ccc3c(c2)NC(=O)CO3)c1CC`, “inactive”.
`COc1cc(SC)ccc1C(=O)Nc1nc(C)cs1`: the Potency result is “inactive”.
The result for `O=C(O)/C=C/c1ccc(OCCCF)cc1` reads “inactive”.
In the case of `O=C(N/N=C/c1ccccn1)c1cccnc1`, the Potency result is “inactive”.
